Calls of active or inactive are those of the source.

The first assay can be described thus: CREB reporter modulators without forskolin, primary screen, cell-based, PC12, CRE-LacZ reporter, unstimulated (AID 1145). Conditions: no forskolin, luminescence, 4.5 h, higher = more signal, called active from +8 up or from −8 down.
As for `C=C(/C(=C/C[C@@H](OC(=O)c1ccncc1)c1ccccc1OCCO)c1cc(C(=O)OC)ccc1OC)C(C)C`, the z-score is 22.5 (active).
Regarding `COc1ccc([Si](C)(C)[C@H]2[C@H](CCn3cc([C@H](O)c4ccccc4)nn3)O[C@@]3(C(=O)N(Cc4ccc(N5CCOC5=O)cc4)c4ccccc43)[C@@H]2C)cc1`, the z-score is 0.804 (inactive).
In the case of `CC(C)OC(=O)CC(=O)CC(O)c1cccc(C#N)c1` (centres undefined), the z-score was -0.63 (inactive).
For `COc1cc(CO)cc(I)c1O[C@H]1C=C(C(=O)NCCO)C[C@@H](NCc2ccccc2F)[C@@H]1O`, the z-score is 9.26 (active).
Turning to `CC(C)CN1C(=O)[C@@]2(Cc3ccccc31)c1ccccc1C(=O)N(Cc1ccccc1C(F)(F)F)[C@H]2c1ccc(CO)cc1`, the z-score is 0.0655 (inactive).
For the molecule `CCOC(=O)[C@@H]1[C@@H]2C(=O)N(CC)C(=O)[C@@H]2C[C@@H]1Sc1ccccc1`, the z-score was 0.136 (inactive).
On to `C=CC[C@@H](OC(=O)Nc1ccc(OC)cc1)c1ccc(OCCO)cc1`, for which the z-score is 1.29 (inactive).
Still for that read-out and setting: the figure for `O=C(NC1CC1)[C@@H]1c2ccccc2C(=O)N(Cc2ccccc2)[C@H]1c1ccc(CO)cc1` is -0.825 (inactive).
On to `CC[C@H]1C2=C3C(CC[C@H]4C(OCc5ccc(F)cc5C(F)(F)F)OC[C@](C)([C@@H]34)N(C(=O)OC(C)(C)C)C2)C2COC(=O)OCC21` (some centres undefined), for which the z-score is 0.576 (inactive).
As for `COC(=O)[C@]1(CCS(=O)(=O)c2ccccc2)N=C(c2ccc(OCCCO)cc2)O[C@@H]1c1ccccc1CN=[N+]=[N-]`, the z-score was 1.73 (inactive).
As for `C=CCOC(=O)[C@@H]1[C@H]2C(=O)O[C@H](c3ccccc3)[C@H](c3ccccc3)N2[C@H](c2ccc(OCCOC(=O)[C@H]3C[C@H]4C(=O)N[C@@H](CCCCNC(C)=O)C(=O)N4[C@H]3c3cccc(OCCO)c3)cc2)[C@@]12C(=O)Nc1ccc(I)cc12`, the z-score is -0.256 (inactive).
`O=C1OCCC=C[C@H]2OC34C=CCN(c5ccc(Cl)cc5)C(=O)[C@H]3N(CCCCCO)C(=O)[C@@H]4C12` (some centres undefined): the z-score is 0.187 (inactive).
On the same count and under the same terms, the figure for `COc1ccc(C(O)C2C=CC3C(=O)N(Cc4ccccc4)C(=O)C3N2n2cnnc2)c2ccccc12` (centres undefined) is -0.126 (inactive).

Another assay can be described thus: CREB reporter modulators under forskolin, primary screen, cell-based, PC12, CRE-LacZ reporter, forskolin-stimulated (AID 1146).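 Also: PC12 cells with 6xCRE LacZ reporter stimulated by forskolin 10 µM; beta-galactosidase reporter signal reflecting CREB driven transcription.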 Conditions: luminescence, 4.5 h, higher = more signal, called active from +8 up or from −8 down.
Take `COCCOC(=O)N1C(=O)[C@@]2(c3cc(C#CC4(O)CCCCCC4)ccc31)[C@H](C(N)=O)[C@H]1C(=O)O[C@H](c3ccccc3)[C@H](c3ccccc3)N1[C@@H]2c1ccccc1OCCO`: the z-score was 0.0643 (inactive).
`C=CCN1C(=O)[C@@]2(O[C@@H](CCO)[C@H]([Si](C)(C)c3ccc(OC)cc3)[C@H]2C)c2cc(N3C(=O)c4ccccc4Oc4ccccc43)ccc21`: the z-score was -3.87 (inactive).
In the case of `C[C@]1(C(=O)NC2CC2)c2ccccc2C(=O)N(Cc2ccc(OC(F)(F)F)cc2)[C@H]1c1ccc(CO)cc1`, the z-score was -0.103 (inactive).
The same measure, in the same setting: the same measure for `CC(C)(C)OC(=O)CC[C@]1(C(=O)N2CCOCC2)N=C(c2ccc(OCCCO)cc2)O[C@H]1c1ccccc1`: 1.06 (inactive); for `C=C[C@@H](C)[C@H](OC(=O)Nc1ccc(SC)cc1)c1ccc(OCCO)cc1`: -0.97 (inactive).
As for `COC(=O)[C@@]1(Cc2ccc(OC)cc2)[C@H]2c3cc(C(=O)N4CCCC4)n(CCc4cc5ccccc5[nH]4)c3C[C@H]2CN1C(=O)c1ccccc1`, the z-score was 0.375 (inactive).
For `C=CCNC(=O)[C@@H]1[C@H]2C(=O)O[C@H](c3ccccc3)[C@H](c3ccccc3)N2[C@H](c2ccc(OCCO)cc2)[C@@]12C(=O)N(C(=O)OCCOC)c1ccc(C#CC3=CCCCC3)cc12`, the z-score was 0.886 (inactive).
Turning to `CC(C)C(CO)N1C(=O)[C@]2(C)C3C(=O)OCCC/C=C\[C@H]3OC23C=CCN(c2ccc(Cl)cc2)C(=O)[C@@H]13` (some centres undefined), the z-score was 1.11 (inactive).
With `C=CC[C@H](OC(=O)Nc1ccc(OC)cc1)c1ccc(O)c2ccccc12`, the z-score was 5.57 (inactive).
Same read-out and setting: the same measure for `COc1cc(CO)cc(I)c1O[C@H]1C=C(C(=O)NCCO)C[C@@H](N(Cc2ccc(F)cc2)C(=O)C2CCCO2)[C@@H]1O` (some centres undefined): -1.24 (inactive); for `CCCC[C@@H]1C[C@H]1[C@@H](NC(=O)c1ccccc1)c1ccc(Cl)cc1`: 0.699 (inactive).
As for `CN(C)CCCNC(=O)[C@@H]1c2ccccc2C(=O)N(CC23CC4CC(CC(C4)C2)C3)[C@H]1c1ccc(CO)cc1`, the z-score is -0.0221 (inactive).
Turning to `CC(=O)N1Cc2ccccc2C[C@]2(N=C(c3ccc(OCCCO)cc3)O[C@@H]2c2ccccc2)C1=O`, the z-score was 2.08 (inactive).
The same measure, in the same setting: the figure for `C=CCOC(=O)[C@H]1[C@@H]2C(=O)O[C@@H](c3ccccc3)[C@@H](c3ccccc3)N2[C@@H](c2ccc(OCCOC(=O)[C@H]3C[C@H]4C(=O)N[C@@H](Cc5ccccc5)C(=O)N4[C@H]3c3ccc(O)cc3)cc2)[C@]12C(=O)Nc1ccc(I)cc12` is 0.204 (inactive); for `COC(=O)C1(Cc2ccccc2)C=C2C(=C(C(C)C)C(=O)C2C)CN1` (centres undefined) it is -0.173 (inactive).
Consider `C=CC[C@]12N=C(c3ccc(OCCCO)cc3)O[C@H]1c1ccccc1N(C)C2=O`, for which the z-score is -1.18 (inactive).
Still for that read-out and setting: the figure for `CC=CC(O)C1C=CC2C(=O)N(C)C(=O)C2N1N1CCCCC1` (centres undefined) is 0.319 (inactive).
For the molecule `CCCNC(=O)[C@@]1(c2ccc([N+](=O)[O-])cc2)CC(=O)N(C2CCCCC2)[C@@H]1c1ccc(CO)cc1I`, the z-score is 1.18 (inactive).
`O=C1C[C@@](C(=O)NCC(F)(F)F)(c2ccc([N+](=O)[O-])cc2)[C@@H](c2ccc(CO)cc2)N1C1CCCCC1`: the z-score was -0.369 (inactive).
With `CCOC(=O)C[C@H]1[C@H](OC(=O)c2ccccc2-c2ccccc2)[C@@H](NC(=O)CC(C)C)c2cc(OCCCO)ccc2N1C(=O)c1ccc2ccccc2n1`, the z-score was 0.724 (inactive).
With `COc1ccc(C(O)C2C=CC3C(=O)N(C)C(=O)C3N2N2CCCCC2)cc1` (centres undefined), the z-score was 0.104 (inactive).
As to `CCCCC(CC)C(O)C1C=CC2C(=O)N(c3ccccc3)C(=O)C2N1Nc1ccc([N+](=O)[O-])cc1` (centres undefined), the z-score was -0.0973 (inactive).
With `C=C(C(=O)CC[C@H](OC(C)=O)c1cccc(OCCO)c1)C(C)C`, the z-score was 1.04 (inactive).
`C=C(/C(=C/C[C@@H](OC(=O)c1ccncc1)c1ccccc1OCCO)c1cc(C(=O)OC)ccc1OC)C(C)C`: the z-score is -0.267 (inactive).
Still for that read-out and setting: the same measure for `COc1ccc([Si](C)(C)[C@H]2[C@H](CCn3cc([C@H](O)c4ccccc4)nn3)O[C@@]3(C(=O)N(Cc4ccc(N5CCOC5=O)cc4)c4ccccc43)[C@@H]2C)cc1`: -0.889 (inactive).
For `CC(C)OC(=O)CC(=O)CC(O)c1cccc(C#N)c1` (centres undefined), the z-score was -0.291 (inactive).
Turning to `COc1cc(CO)cc(I)c1O[C@H]1C=C(C(=O)NCCO)C[C@@H](NCc2ccccc2F)[C@@H]1O`, the z-score is -1.22 (inactive).
For `CC(C)CN1C(=O)[C@@]2(Cc3ccccc31)c1ccccc1C(=O)N(Cc1ccccc1C(F)(F)F)[C@H]2c1ccc(CO)cc1`, the z-score was -0.416 (inactive).
Turning to `CCOC(=O)[C@@H]1[C@@H]2C(=O)N(CC)C(=O)[C@@H]2C[C@@H]1Sc1ccccc1`, the z-score was 1.04 (inactive).
With `C=CC[C@@H](OC(=O)Nc1ccc(OC)cc1)c1ccc(OCCO)cc1`, the z-score was 0.0646 (inactive).
Consider `O=C(NC1CC1)[C@@H]1c2ccccc2C(=O)N(Cc2ccccc2)[C@H]1c1ccc(CO)cc1`, for which the z-score was -1.22 (inactive).
`CC[C@H]1C2=C3C(CC[C@H]4C(OCc5ccc(F)cc5C(F)(F)F)OC[C@](C)([C@@H]34)N(C(=O)OC(C)(C)C)C2)C2COC(=O)OCC21` (some centres undefined): the z-score was 0.204 (inactive).
On the same count and under the same terms, the figure for `COC(=O)[C@]1(CCS(=O)(=O)c2ccccc2)N=C(c2ccc(OCCCO)cc2)O[C@@H]1c1ccccc1CN=[N+]=[N-]` is -1.37 (inactive).
As to `C=CCOC(=O)[C@@H]1[C@H]2C(=O)O[C@H](c3ccccc3)[C@H](c3ccccc3)N2[C@H](c2ccc(OCCOC(=O)[C@H]3C[C@H]4C(=O)N[C@@H](CCCCNC(C)=O)C(=O)N4[C@H]3c3cccc(OCCO)c3)cc2)[C@@]12C(=O)Nc1ccc(I)cc12`, the z-score was 0.215 (inactive).
For `O=C1OCCC=C[C@H]2OC34C=CCN(c5ccc(Cl)cc5)C(=O)[C@H]3N(CCCCCO)C(=O)[C@@H]4C12` (some centres undefined), the z-score was -0.382 (inactive).
Regarding `COc1ccc(C(O)C2C=CC3C(=O)N(Cc4ccccc4)C(=O)C3N2n2cnnc2)c2ccccc12` (centres undefined), the z-score was -0.138 (inactive).

These data come from PubChem BioAssay.
